These results are taken from PubChem BioAssay (NCI).

What all share (assay): NCI-60 one-dose screen, 48 h (100 = growth as untreated, 0 = no growth, -100 = all killed)
Common to all, as to conditions: 10 µM unless noted

In experiment [1] the test system is SR leukemia.
Experiment [2] deals with RPMI-8226 leukemia.
The test system of experiment [3] is OVCAR-8 ovarian.
The subject of experiment [4] is OVCAR-5 ovarian.
The subject of experiment [5] is OVCAR-4 ovarian.
Experiment [6] concerns SK-OV-3 ovarian.
In experiment [7] the test system is IGROV1 ovarian.
Experiment [8] relates to OVCAR-3 ovarian.
The subject of experiment [9] is HS 578T breast.
The test system of experiment [10] is NCI/ADR-RES ovarian.
The subject of experiment [11] is T-47D breast.
The test system of experiment [12] is BT-549 breast.
Experiment [13] concerns MDA-MB-435 melanoma.
In experiment [14] the test system is SW-620 colon.
Experiment [15] has as its system MCF7 breast.
Experiment [16] relates to HCT-116 colon.
The test system of experiment [17] is HCC-2998 colon.
Experiment [18] deals with KM12 colon.

Compounds without any hit were thinned out: in the full panel of roughly 83,000, 20% have a hit.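 In brief: 96-well plates, 48 h treatment, single concentration, percent growth endpoint.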 Values without a mark were called inactive. Active and inactive are the calls of the source. How the source made its calls: active means growth percent below 10; inactive means the rest.

With `CC(=O)NC(C)(C)C(=O)N1CCC[C@H]1C(=O)NC(C)(C)C(=O)N[C@@H](C)C(=O)NC(C)(C)C(=O)NC(C)(C)C(=O)N[C@@H](CCC(N)=O)C(=O)NC(C)(C)C(=O)N[C@H](C(=O)NC(C)(C)C(=O)NCC(=O)N[C@@H](CC(C)C)C(=O)NC(C)(C)C(=O)N1CCC[C@H]1C(=O)N[C@H](C(=O)NC(C)(C)C(=O)NC(C)(C)C(=O)N[C@@H](CCC(N)=O)C(=O)N[C@@H](CCC(N)=O)C(=O)N[C@H](CO)Cc1ccccc1)C(C)C)C(C)C`, the growth was 30.2% [4.25 µM] in [1]; -17.4% [4.25 µM] (active) in [2]; 46.3% [4.25 µM] in experiment [3]; 45.2% [4.25 µM] in experiment [4]; 24.5% [4.25 µM] in [5]; 17.1% [4.25 µM] in experiment [6]. In addition, the growth was 46.4% [4.25 µM] in [7]; 26.3% [4.25 µM] in [8]; 46% [4.25 µM] in [9]; 101% [4.25 µM] in experiment [10]; 10% [4.25 µM] in experiment [11]; -56.1% [4.25 µM] (active) in [12]. Moreover, the growth in experiment [13] was 17% [4.25 µM]; in experiment [14] it was 45.5% [4.25 µM]; in experiment [15], 12.4% [4.25 µM]; in [16] it was 24.1% [4.25 µM]; in experiment [17], 39.7% [4.25 µM]; in experiment [18], 35.7% [4.25 µM].
`O=C1NC(=O)/C(=C/c2ccc(OCc3cc4ccccc4nc3Cl)cc2)S1`: the growth in [1] was 91%; in experiment [2], 78.7%; in [3] it was 99%; in experiment [4] it was 114%; in experiment [5], 93.5%; in experiment [6], 109%. The growth in [7] was 108%; in [8], 104%; in [9] it was 111%; in experiment [10] it was 100%; in experiment [11], 87.8%; in experiment [12], 123%. Besides, the growth was 98.3% in experiment [13]; 104% in [14]; 91.6% in experiment [15]; 98.1% in experiment [16]; 105% in experiment [17]; 100% in experiment [18].
Regarding `CN(C)C(=O)C1=NC(CO)C(=O)N(c2ccc(Cl)cc2)N1` (centres undefined), the growth in [1] is 107%; in experiment [2], 101%; in experiment [3], 104%; in experiment [4], 96.5%; in [5], 114%; in experiment [6], 114%. Also, the growth was 101% in [7]; 110% in experiment [8]; 104% in experiment [9]; 104% in [10]; 98.6% in [11]; 99.2% in experiment [12]. Also, the growth is 106% in experiment [13]; 103% in experiment [14]; 95.6% in [15]; 88.3% in [16]; 109% in [17]; 98.2% in [18].
`CC[C@H](C)[C@H]1NC(=O)[C@@H]([C@H](O)C(C)C)NC(=O)[C@@H](C)N(C)C(=O)[C@H](C)N(C)C(=O)[C@H](CC(C)C)NC(=O)[C@H](CC(C)C)N(C)C(=O)[C@H](C)N(C)C1=O`: the growth in experiment [1] is 5.76% (active); in experiment [2], -13.8% (active); in [3], 4.14% (active); in experiment [4], 6.87% (active); in experiment [5], 8.31% (active); in [6], -9.12% (active). For the same compound, the growth is 10.5% in [7]; 6.47% (active) in [8]; 5.82% (active) in experiment [9]; 11.4% in experiment [10]; -6.92% (active) in [11]; -4.47% (active) in experiment [12]. The growth in experiment [13] is 5.17% (active); in experiment [14] it was 5.6% (active); in experiment [15] it was 1.66% (active); in [16] it was 1.42% (active); in experiment [17] it was 2.12% (active); in experiment [18], 16%.
As to `COc1ccccc1/C=C/C=N/NC1=NC2C(S1)N(C)C(=O)N2c1ccccc1` (centres undefined), the growth in experiment [1] is 16.7%; in experiment [2], 18.9%; in [3], 24.4%; in experiment [4], 33.3%; in [5] it was 56.8%; in [6] it was 62.4%. Further, the growth was 19.4% in experiment [7]; -27.2% (active) in experiment [8]; 25.5% in experiment [9]; 10.4% in experiment [10]; 77.8% in experiment [11]; 10% in experiment [12]. Further, the growth is -20.6% (active) in experiment [13]; 17.7% in experiment [14]; 13.4% in [15]; 3.81% (active) in experiment [16]; 19.9% in [17]; 7.34% (active) in [18].
As to `CNC(=O)c1c(NC(=O)c2ccc(F)cc2F)sc2c1CCC(=O)C2`, the growth is 1.58% (active) in [1]; -12.3% (active) in experiment [2]; 13.9% in experiment [3]; 0.937% (active) in experiment [4]; -40.6% (active) in experiment [5]; -4.66% (active) in experiment [6]. Further, the growth in [7] is 22.8%; in experiment [8], 0.976% (active); in experiment [9], 24.5%; in [10] it was 5.72% (active); in [11] it was -14.2% (active); in [12] it was 6.83% (active). Also, the growth is 12.2% in experiment [13]; 5.05% (active) in [14]; 7.35% (active) in experiment [15]; 7% (active) in experiment [16]; 13.5% in [17]; 9.65% (active) in experiment [18].
Turning to `N=c1c2cc(-c3ccccc3)oc2ncn1/N=C/c1ccccc1`, the growth in experiment [1] is 16.4%; in [2] it was 99.1%; in experiment [3], 96.9%; in [4], 83.5%; in experiment [5], 93.2%; in [6], 96.5%. Besides, the growth is 63% in experiment [7]; 59.2% in experiment [8]; 91.3% in experiment [9]; 60.3% in experiment [10]; 94% in experiment [11]; 92.1% in experiment [12]. Further, the growth in experiment [13] was 7.67% (active); in experiment [14] it was 60.1%; in experiment [15], 50.4%; in experiment [16], 65%; in experiment [17], 99%; in experiment [18], 59%.
`O=C1[C@H]2Cc3c([nH]c4ccccc34)[C@H](c3ccc(Cl)cc3)N2C(=O)CN1C1CCN(Cc2c(Cl)cccc2Cl)CC1`: the growth in [1] was 22.2%; in experiment [2], 50.3%; in experiment [3], 84.5%; in experiment [4] it was 89.2%; in experiment [5], 69.9%; in [6], 98.5%. For the same compound, the growth in experiment [7] was 39%; in experiment [8] it was 76.8%; in experiment [9], 75.6%; in experiment [10], 77.6%; in [11], 62.5%; in experiment [12] it was 91.6%. Besides, the growth in experiment [13] is 77%; in experiment [14], 77%; in [15] it was 19.1%; in [16] it was 37.8%; in experiment [17], 44.1%; in experiment [18], 72.5%.
